Assay results published in PubChem BioAssay (NCATS).
Results filed as inconclusive are left out. Active and inactive are the calls of the source. Unless noted, calls come from the whole dose curve; as a rule, active = well fitted curve in the direction sought with a large enough effect; inconclusive = small, poorly fitted or top-dose-only effect, or another doubt; inactive = no such curve, though single readings can be large; an effect the other way counts as inactive or inconclusive.

Assays:
[1] = qHTS Assay for Identification of Small Molecule Antagonists for NFkB Signaling Pathway (AID 895; active = well fitted inhibition curve with a large enough effect in the signal ratio, with a control signal flat, not every such curve was filed as active; the % refers to the signal ratio; note: potency is the fitted concentration of half-maximal effect)
Outline: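 ME-180 NFkB-bla cells (beta-lactamase under NFkB response element), plated overnight, treated with compound then 10 pM TNF alpha (about EC50) for 5 hrs at 37 C. LiveBLAzer FRET read at 460/530 nm emission, 405 nm excitation.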

[2] = qHTS Assay for Identification of Small Molecule Agonists for Thrombopoietin (TPO) Signaling Pathway (AID 917)
Outline: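 Stimulation at the TPO EC50 (26 pM final) was used to detect activators. Ba/F3 mouse cells bearing human TPO receptor and a luciferase reporter under the Glycoprotein IIb promoter were exposed to compounds for 24 hrs at 37 C.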

[3] = molecular target: Pyruvate kinase (Leishmania mexicana) (UniProt Q27686); assay: qHTS Validation Assay for Inhibitors of Leishmania Mexicana Pyruvate Kinase (AID 945)
Outline: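 qHTS eight-point titrations against 0.2 nM LmPYK (E451W) in imidazole buffer pH 7.2 with 0.5 mM PEP, 0.1 mM ADP; 1 h, room temperature. Readout: PKLight luminescence, normalized to neutral DMSO wells.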

[4] = molecular target: Mitogen-activated protein kinase 10 (Mus musculus) (UniProt Q61831); assay: JNK3 AlphaScreen Assay (AID 530; active = well fitted curve in either direction with a large enough effect, not every such curve was filed as active;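 note: kinase came from lysate of stimulated human HepG2 cells; signal reports phosphorylation of biotinylated GST-cJun 1-79 at Ser73 with 10 µM ATP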)
Outline: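 Activity was read by AlphaScreen after JNK3-containing HepG2 lysate (cytokine pre-activated) phosphorylated biotinylated GST-cJun with 10 uM ATP at room temperature. Phospho-Ser73 cJun antibody with Protein-A acceptor beads provided detection.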

[5] = molecular target: Muscarinic acetylcholine receptor M1 (Rattus norvegicus) (UniProt P08482); assay: qHTS Assay for Antagonists of Acetylcholine Muscarinic M1 Receptor: Measurement of IP-One Response (AID 944); note: nearly all actives have a fitted effect of over 75% in size; note: potency is the fitted concentration of half-maximal effect
Outline: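 Antagonist mode with rat M1 receptor transfected into CHO cells. Compound is added first for 10 min, carbachol at its EC80 follows for 30 min, and lysis reagents then allow TR-FRET detection of accumulated IP1.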

AS120 = assay: qHTS profiling for inhibitors of Plasmodium falciparum proliferation (AID 504749); note: nearly all actives have a fitted effect of over 60% in size; note: potency is the fitted concentration of half-maximal effect; conditions: P. falciparum in erythrocytes, SYBR Green DNA, 72 h; series mostly up to 28.7 µM
Outline: (§1)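 Each compound contacts P. falciparum-infected red blood cells for 72 h at 37 C; lysis buffer (Tris, EDTA, saponin, Triton X, SYBR Green I) is added and fluorescence measured next morning; values normalized to controls.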

ATS189 = assay: as above; conditions: P. falciparum in erythrocytes, SYBR Green DNA, 72 h; series mostly up to 28.7 µM
Outline: as §1

ATS95 = assay: as above; conditions: P. falciparum in erythrocytes, SYBR Green DNA, 72 h; series mostly up to 28.7 µM
Outline: as §1

C2A = assay: as above; conditions: P. falciparum in erythrocytes, SYBR Green DNA, 72 h; series mostly up to 28.7 µM
Outline: as §1

CP191 = assay: as above; conditions: P. falciparum in erythrocytes, SYBR Green DNA, 72 h; series mostly up to 28.7 µM
Outline: as §1

CP217 = assay: as above; conditions: P. falciparum in erythrocytes, SYBR Green DNA, 72 h; series mostly up to 28.7 µM
Outline: as §1

CP237 = assay: as above; conditions: P. falciparum in erythrocytes, SYBR Green DNA, 72 h; series mostly up to 28.7 µM
Outline: as §1

CP252 = assay: as above; conditions: P. falciparum in erythrocytes, SYBR Green DNA, 72 h; series mostly up to 28.7 µM
Outline: as §1

CP286 = assay: as above; conditions: P. falciparum in erythrocytes, SYBR Green DNA, 72 h; series mostly up to 28.7 µM
Outline: as §1

DFO2036 = assay: as above; conditions: P. falciparum in erythrocytes, SYBR Green DNA, 72 h; series mostly up to 28.7 µM
Outline: as §1

ECU = assay: as above; conditions: P. falciparum in erythrocytes, SYBR Green DNA, 72 h; series mostly up to 28.7 µM
Outline: as §1

PC49 = assay: as above; conditions: P. falciparum in erythrocytes, SYBR Green DNA, 72 h; series mostly up to 28.7 µM
Outline: as §1

SC27B = assay: as above; conditions: P. falciparum in erythrocytes, SYBR Green DNA, 72 h; series mostly up to 28.7 µM
Outline: as §1

TAB113 = assay: as above; conditions: P. falciparum in erythrocytes, SYBR Green DNA, 72 h; series mostly up to 28.7 µM
Outline: as §1

TAB165 = assay: as above; conditions: P. falciparum in erythrocytes, SYBR Green DNA, 72 h; series mostly up to 28.7 µM
Outline: as §1

Measured: Potency

Sequence of Pyruvate kinase (Leishmania mexicana) (Q27686 2-499 E452W): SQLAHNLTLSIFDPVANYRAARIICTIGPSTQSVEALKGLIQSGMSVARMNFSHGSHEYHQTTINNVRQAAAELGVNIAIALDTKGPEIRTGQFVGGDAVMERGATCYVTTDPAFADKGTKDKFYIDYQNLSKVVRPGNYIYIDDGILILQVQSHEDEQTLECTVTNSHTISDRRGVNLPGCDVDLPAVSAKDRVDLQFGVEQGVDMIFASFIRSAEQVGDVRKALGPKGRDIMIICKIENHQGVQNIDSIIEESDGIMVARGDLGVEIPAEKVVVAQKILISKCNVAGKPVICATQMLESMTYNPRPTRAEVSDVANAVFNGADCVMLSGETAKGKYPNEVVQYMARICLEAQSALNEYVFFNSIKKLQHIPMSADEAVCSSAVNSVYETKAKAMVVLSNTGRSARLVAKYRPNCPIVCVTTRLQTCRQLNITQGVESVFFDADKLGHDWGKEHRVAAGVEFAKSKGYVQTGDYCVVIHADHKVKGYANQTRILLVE
Sequence of Muscarinic acetylcholine receptor M1 (Rattus norvegicus) (P08482 whole entry, looked up): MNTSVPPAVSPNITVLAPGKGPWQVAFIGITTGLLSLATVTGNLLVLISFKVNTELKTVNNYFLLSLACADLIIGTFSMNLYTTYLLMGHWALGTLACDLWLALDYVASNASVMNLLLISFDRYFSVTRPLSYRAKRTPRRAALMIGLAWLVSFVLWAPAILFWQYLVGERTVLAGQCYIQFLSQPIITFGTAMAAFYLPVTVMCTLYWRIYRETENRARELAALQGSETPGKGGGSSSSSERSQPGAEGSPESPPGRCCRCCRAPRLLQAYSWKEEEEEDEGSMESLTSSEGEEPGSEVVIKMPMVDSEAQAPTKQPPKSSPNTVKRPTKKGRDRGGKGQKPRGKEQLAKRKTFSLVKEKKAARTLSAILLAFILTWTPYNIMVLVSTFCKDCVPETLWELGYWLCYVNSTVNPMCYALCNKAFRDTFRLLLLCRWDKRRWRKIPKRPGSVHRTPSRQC

CC(=O)NCCc1ccc(O)c(O)c1
inactive: [1] | [2] | [3]

CC(C)CN(C)c1nc(N)c(C(=O)N=C(N)N)nc1Cl
inactive: [4] | [1] | [5] | [3]

CC(C)C[C@H]1C(=O)N2CCCC2[C@]2(O)O[C@](NC(=O)[C@@H]3C=C4c5cccc6[nH]c(Br)c(c56)C[C@H]4N(C)C3)(C(C)C)C(=O)N12 (some centres not stated)
active: AS120 3.55 µM | ATS189 5.01 µM | ATS95 5.01 µM | C2A 11.2 µM | CP191 7.94 µM | CP217 7.08 µM | CP237 2 µM | CP252 7.08 µM | CP286 3.55 µM | DFO2036 11.2 µM | ECU 3.55 µM | PC49 6.31 µM | SC27B 6.31 µM | TAB113 3.16 µM | TAB165 2.82 µM

COc1ccc(CCNC[C@@H](O)c2ccc(O)cc2)cc1OC
inactive: AS120 | ATS189 | ATS95 | C2A | CP191 | CP217 | CP237 | CP252 | CP286 | DFO2036 | ECU | PC49 | SC27B | TAB113 | TAB165

CC(C)(C)[C@]1(O)CCN2CC3c4ccccc4CCc4cccc(c43)[C@@H]2C1 (some centres not stated)
inactive: PC49
active: ATS95 10 µM | C2A 11.2 µM | CP191 8.91 µM | CP217 8.91 µM | CP237 11.2 µM | CP252 10 µM | CP286 8.91 µM | ECU 14.1 µM | SC27B 7.94 µM | TAB165 11.2 µM

N[C@H](Cc1ccc(O)c(O)c1)C(=O)O
inactive: AS120 | ATS189 | ATS95 | C2A | CP191 | CP217 | CP237 | CP252 | CP286 | DFO2036 | ECU | PC49 | SC27B | TAB113 | TAB165

COc1cc2c(cc1OC)C(c1ccccc1)CN(C)CC2 (configuration not stated)
active: CP237 6.31 µM
inactive: AS120 | ATS189 | ATS95 | C2A | CP217 | CP252 | CP286 | DFO2036 | ECU | SC27B | TAB113 | TAB165

CCSC(N)=Nc1ccc(C(F)(F)F)cc1
inactive: [4] | [2]

COC(=O)c1c(-c2cc(OC)c(OC)c(OC)c2)c2ccc(OCc3ccccn3)cc2c(=O)n1-c1ccc(N)cc1
active: [1] 3.16 µM
inactive: [4] | [2] | [5] | [3]

CCn1c(=O)c2[nH]c(-c3ccccc3)nc2n(CC)c1=O
inactive: [1] | [5] | [3]

NCCCCNS(=O)(=O)c1cccc2c(Cl)cccc12
active: [5] 17.8 µM
inactive: [3]

NC(=NCCC[C@H](N)C(=O)O)NO
active: [1] 0.398 µM
inactive: [4] | [2] | [5] | [3]

CCCC(=O)NCCc1c2n(c3ccc(OC)cc13)Cc1ccccc1-2
inactive: [4] | [2] | [5] | [3]

CN1C[C@H](C(=O)N[C@]2(C)O[C@@]3(O)C4CCCN4C(=O)[C@H](Cc4ccccc4)N3C2=O)C[C@@H]2c3cccc4[nH]cc(c34)C[C@H]21 (some centres not stated)
active: AS120 1.41 µM | ATS189 3.98 µM | ATS95 7.08 µM | C2A 8.91 µM | CP191 7.08 µM | CP217 6.31 µM | CP237 1 µM | CP252 6.31 µM | CP286 3.98 µM | DFO2036 7.94 µM | ECU 1.12 µM | PC49 1.78 µM | SC27B 2.24 µM | TAB113 3.55 µM | TAB165 1.41 µM
